Laboratory results published in PubChem BioAssay (NCI).
About 83,000 compounds went through this panel and 20% of them were active in at least one assay; those are over-represented in the sample as a whole.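 Testing used 96-well plates and a 48-hour single-concentration exposure. Example: -40 means 40% of the starting cells died.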 A number with no mark means an inactive call. Activity calls are given as the source filed them. The calls were made as follows: active = growth percent below 10; inactive = the rest.

Columns and labels:
Experiment in all cases: NCI-60 one-dose screen, 48 h (100 = growth as untreated, 0 = no growth, -100 = all killed)
HCT-15 colon = conditions: 10 µM unless noted
HT29 colon = conditions: 10 µM unless noted
SNB-75 CNS = conditions: 10 µM unless noted
SNB-19 CNS = conditions: 10 µM unless noted
U251 CNS = conditions: 10 µM unless noted
PC-3 prostate = conditions: 10 µM unless noted
SK-MEL-5 melanoma = conditions: 10 µM unless noted
UACC-62 melanoma = conditions: 10 µM unless noted
LOX IMVI melanoma = conditions: 10 µM unless noted
SK-MEL-28 melanoma = conditions: 10 µM unless noted
SK-MEL-2 melanoma = conditions: 10 µM
EKVX NSCLC = conditions: 10 µM unless noted
SN12C renal = conditions: 10 µM unless noted
UO-31 renal = conditions: 10 µM unless noted
TK-10 renal = conditions: 10 µM unless noted
ACHN renal = conditions: 10 µM unless noted
A498 renal = conditions: 10 µM unless noted
MOLT-4 leukemia = conditions: 10 µM unless noted
CCRF-CEM leukemia = conditions: 10 µM unless noted
CAKI-1 renal = conditions: 10 µM unless noted

Compound	growth (HCT-15 colon)	growth (HT29 colon)	growth (SNB-75 CNS)	growth (SNB-19 CNS)	growth (U251 CNS)	growth (PC-3 prostate)	growth (SK-MEL-5 melanoma)	growth (UACC-62 melanoma)	growth (LOX IMVI melanoma)	growth (SK-MEL-28 melanoma)	growth (SK-MEL-2 melanoma)	growth (EKVX NSCLC)	growth (SN12C renal)	growth (UO-31 renal)	growth (TK-10 renal)	growth (ACHN renal)	growth (A498 renal)	growth (MOLT-4 leukemia)	growth (CCRF-CEM leukemia)	growth (CAKI-1 renal)
CCc1ccc(C2=C(O)C(=O)C(c3ccc(CC)cc3)=C(O)C2=O)cc1	6.42% (active)	0.54% (active)	-16.9% (active)	8.83% (active)	1.63% (active)	6.64% (active)	-58.7% (active)	-44.1% (active)	4.72% (active)	-19.2% (active)	-44.4% (active)	-15% (active)	-6.25% (active)	0.57% (active)	5.31% (active)	-9.41% (active)	-31% (active)	-6.88% (active)	–	–
CC(=Nc1ccccc1)C1=C(O)C(Cc2ccc(O)cc2)NC1=O (stereo not given)	12.1%	1.34% (active)	15.2%	34%	12.8%	15.7%	-44% (active)	28.6%	19.2%	40%	42.2%	20.4%	43.5%	42.3%	68.2%	33.2%	-25.6% (active)	-3.04% (active)	–	–
Cc1cc(N(CCNc2ccnc3cc(Cl)ccc23)Cc2ccc3c(c2)OCO3)nc(N2CCN(C)CC2)n1	0.627% (active)	0.16% (active)	32.4%	29.4%	-22.1% (active)	48.2%	-96.1% (active)	33.7%	-71.8% (active)	-65.7% (active)	-57.5% (active)	73.4%	60.7%	2.58% (active)	-24.9% (active)	–	42.6%	0.0794% (active)	-11.8% (active)	–
CC1CCC(n2cnc3c(Cl)ncnc32)O1 (stereo not given)	103%	110%	91.9%	82.3%	102%	89.6%	91%	104%	87.1%	109%	109%	94.5%	110%	96.4%	88%	104%	124%	113%	85.8%	–
CCN1CCN(c2cc(C)nc(N(CCCNc3ccnc4cc(Cl)ccc34)Cc3ccc4c(c3)OCO4)n2)CC1	1.33% (active)	-12.2% (active)	-15% (active)	16.3%	-45.4% (active)	15.8%	-95.7% (active)	-47.8% (active)	-75% (active)	-73.6% (active)	-67.9% (active)	42.3%	34.6%	-81.9% (active)	-58.2% (active)	–	27.8%	-15.9% (active)	-18.1% (active)	–
C=C1C(=O)O[C@H]2[C@H]1CC/C(CNC(=O)c1cc3cc(OC)ccc3[nH]1)=C\CC[C@@]1(C)O[C@@H]21	-78.4% (active)	-70.9% (active)	51.4%	44%	14.5%	-52.5% (active)	-39.2% (active)	-66.1% (active)	-93.5% (active)	-59.3% (active)	-42.7% (active)	-55.9% (active)	-38.5% (active)	-75.8% (active)	-83% (active)	–	–	-31% (active)	-19.3% (active)	-74.1% (active)
COc1ccc(-c2cc3c(oc2=O)-c2ccccc2OC3OC(C)=O)cc1 (stereo not given)	86.2%	81.1%	100%	98%	89.4%	89.2%	98.2%	81.8%	98.2%	118%	100%	73.2%	91.5%	–	104%	102%	100%	72.4%	-25.9% (active)	113%
Cc1cccc(NC(=O)[C@@H]2c3ccccc3C(=O)N(c3ccc(Cl)cc3)[C@H]2c2ccc(Cl)cc2)n1	26.1%	11%	68.5%	67.5%	43.1%	17.1%	33.1%	44.1%	80.3%	69.2%	56.6%	37.2%	66.5%	37.6%	69.6%	–	–	35.9%	73.2%	55.6%
Cc1cc(N2CCCC2)nc(N(CCCNc2ccnc3cc(Cl)ccc23)Cc2ccc3c(c2)OCO3)n1	3.01% (active)	-23.9% (active)	3.65% (active)	23.5%	-9.48% (active)	20.7%	-96.8% (active)	-32.9% (active)	-78.3% (active)	-82% (active)	-50.7% (active)	35.9%	29.3%	-24.5% (active)	-12.6% (active)	–	13.6%	-15.4% (active)	1% (active)	–
COc1cc2c(cc1OCCCCCN1CCN(c3ncnc4ccccc34)CC1)N=CC1CCCN1C2=O (stereo not given)	0.198% (active)	8.89% (active)	-50.2% (active)	12.6%	2.18% (active)	-38.6% (active)	-80.6% (active)	-90.4% (active)	-49.2% (active)	-14.6% (active)	1.29% (active)	-41.5% (active)	1.92% (active)	–	-21.4% (active)	1.61% (active)	–	0.399% (active)	-37.2% (active)	-18.1% (active)
COc1cc(-c2nc(C(=O)NCC(=O)O)nn2-c2ccc(Cl)cc2)cc(OC)c1OC	102%	106%	115%	109%	96.6%	94.3%	98.3%	104%	84.9%	104%	120%	91.7%	101%	90.5%	117%	112%	107%	100%	84.2%	–
C=C1C(=O)O[C@H]2[C@H]1CC/C(Cn1cc(-c3cc(C)c(C)cc3C)nn1)=C\CC[C@@]1(C)O[C@@H]21	-82.6% (active)	-67.9% (active)	29%	41.8%	12.8%	-69.7% (active)	7.44% (active)	-82% (active)	-95% (active)	-76.3% (active)	-12.9% (active)	-79.9% (active)	-34.6% (active)	-98.3% (active)	-98.9% (active)	–	–	-19.2% (active)	-13.8% (active)	-93.7% (active)
COc1cc2c(cc1OCCCCCCN1CCN(c3ncnc4ccccc34)CC1)N=CC1CCCN1C2=O (stereo not given)	-2.53% (active)	10.9%	-46.9% (active)	17%	0.0332% (active)	-23.1% (active)	-87.2% (active)	-95.8% (active)	-51.1% (active)	-4.17% (active)	3.62% (active)	-8.7% (active)	-10.4% (active)	–	1.29% (active)	0.483% (active)	–	-32.1% (active)	-32.8% (active)	-19.6% (active)
O=C(Cc1ccccc1)Nc1nnc(NC2CCN(c3nnc(NC(=O)Cc4ccccc4)s3)CC2)s1	99.4%	94.4%	106%	107%	90.8%	87.1%	98.7%	89%	69.2%	107%	122%	90.2%	86%	74.4%	110%	–	43.8%	91.3%	72.4%	–
Cc1cc2c(-c3nc4ccccn4c3NC3CCCCC3)c(O)c(O)cc2c(O)c1-c1c(C)cc2c(-c3nc4ccccn4c3NC3CCCCC3)c(O)c(O)cc2c1O	19.9%	25.7%	28%	25.3%	19.8%	18.4%	23.9%	-1.66% (active)	27.4%	38.9%	38.9%	27.1%	33%	35.3%	27.5%	–	71.4%	43.6%	23.5%	–
CC(C)OP(=O)(CCC(=O)c1c[nH]c2ccccc12)OC(C)C	104%	97.2%	82.6%	104%	90.1%	73.2%	110%	97%	96.2%	121%	98.9%	96.5%	103%	82.9%	97.8%	101%	104%	93.3%	75.7%	–
O=c1nc2c(-c3nc4ccccc4s3)n[nH]n2c2sc3c(c12)CCCC3	64%	111%	104%	101%	86.5%	79.6%	101%	92.7%	96.9%	114%	112%	92%	97.1%	75.4%	147%	105%	–	98.6%	79.8%	–
